# Screens deposited in PubChem BioAssay by several laboratories.
# A selection: hits, their analogues and other compounds. The true share with any hit is near 1.5%.
# GLD-1 TGE inh: GLD-1-TGE RNA interaction inhibition (C. elegans) | inhibition, % at 5.96 µM | purified GLD-1 + fluorescein TGE RNA, fluorescence polarization | 0.44% of 320,000 active;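 active = percent inhibition above a per-plate cutoff, the plate mean of test compounds plus 3 SD, cut at about 30% in these data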;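 note: 0% = DMSO wells with GLD-1 and probe and 100% = wells lacking GLD-1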
# MEX-5 binding: C. elegans MEX-5 TCR-2 RNA binding activity; MEX-5/FITC-TCR2 RNA binding, fluorescence polarization; active compounds read low; activity score (negative = inhibition of binding), % at 10 µM; Q9XUB2; 0.38% of 300,000 active; AID 1832;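 active = inhibition past about -25% in most replicates, and total fluorescence under double the plate's negative control median, limit read from the data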;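 note: 0% = DMSO and -100% = 5 µM competing unlabeled TCR2 RNA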
# MCL1 BIM primary: MCL1-BIM-BH3 interaction inhibition (human); Q07820; GST-MCL1 / FITC-Bim-BH3 fluorescence polarization; inhibition, % at 10.9 µM; 0.68% of 320,000 active;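 active = inhibition above the mean inhibition of all tested compounds plus 3 SD, set per campaign, cut at about 40% in these data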;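 note: 0% = DMSO wells and 100% = unlabeled Bim-BH3 peptide control; higher means more loss of mP so more displacement of Bim peptide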
# BCLXL inh: Bcl-xL (human) inhibition. GST-Bcl-xL / FITC-Bim BH3 peptide fluorescence polarization. inhibition, % at 10.9 µM. 0.7% of 320,000 active. AID 2129;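 active = inhibition above the mean of all tested compounds plus 3 SD, cutoff set per campaign, cut at about 30% in these data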;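 note: 0% = DMSO wells and 100% = unlabeled Bim-BH3 peptide competitor; inhibitors lower millipolarization by displacing the labeled peptide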
# Target sequence (Q07817 whole entry, looked up): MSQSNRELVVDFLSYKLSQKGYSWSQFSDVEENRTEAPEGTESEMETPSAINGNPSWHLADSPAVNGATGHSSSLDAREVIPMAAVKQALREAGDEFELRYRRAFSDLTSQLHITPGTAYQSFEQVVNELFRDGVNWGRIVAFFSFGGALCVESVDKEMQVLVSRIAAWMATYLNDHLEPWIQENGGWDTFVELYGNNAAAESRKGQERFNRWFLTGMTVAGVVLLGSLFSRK
# E coli Lon inh: inhibits E. coli Lon protease; purified E. coli Lon protease, fluorescence polarization; inhibition, % at 7.94 µM; 0.42% of 360,000 active; AID 602123; in the data active = inhibition above about 13%, passing the limit was not always enough;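 note: 0% = enzyme with probe and DMSO and 100% = no enzyme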
# EBV gp42 inh: EBV gp42 inhibition; AID 1085; 0.42% of 220,000 active; Fluorescence polarization binding assay, mP read-out; inhibition, % (tested at 21.74 µM); Q1HVG2; in the data active = inhibition above about 50%
# Target sequence (Q1HVG2 whole entry, looked up): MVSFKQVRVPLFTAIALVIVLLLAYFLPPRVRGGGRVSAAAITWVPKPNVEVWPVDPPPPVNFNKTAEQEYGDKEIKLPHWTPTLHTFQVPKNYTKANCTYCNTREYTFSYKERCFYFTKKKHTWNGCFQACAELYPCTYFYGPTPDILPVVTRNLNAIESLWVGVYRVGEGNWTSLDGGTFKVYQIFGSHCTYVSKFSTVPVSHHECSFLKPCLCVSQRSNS
# Bcl-xL conf: Bcl-xL (human) inhibition, MCL1 counter-screen confirmation; inhibition, % at 10.9 µM; 54% of 1,700 active; GST-Bcl-xL / FITC-Bim BH3 peptide FP binding; shares compounds with MCL1 BIM primary;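 active = inhibition above a cutoff equal to the mean inhibition of all tested compounds plus 3 SD, cut at about 30% in these data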;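 note: 0% = DMSO wells and 100% = unlabeled Bim BH3 control peptide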
# MCL1 inh confirm: confirmation of human MCL1 and BIM-BH3 interaction inhibitors. AID 2168. GST-MCL1 / FITC-Bim-BH3 fluorescence polarization. shares compounds with MCL1 BIM primary. 61% of 1,700 active. inhibition, % at 10.9 µM;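 active = inhibition above the average of all tested compounds plus 3 SD, cut at about 40% in these data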;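 note: 0% = DMSO wells and 100% = unlabeled Bim-BH3 control peptide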
# Starred values were filed as active, the others as inactive; u = inconclusive; x = no result shown; + = active, no number.
SMILES,GLD-1 TGE inh,MEX-5 binding,MCL1 BIM primary,BCLXL inh,E coli Lon inh,EBV gp42 inh,Bcl-xL conf,MCL1 inh confirm
[S-]C(=Nc1ccc(Cl)cc1)N[n+]1ccccc1,5,-1,5,7,-7,1,x,x
CCOC(=O)N1CC=C2C(C#N)=C(N)C(C#N)(C#N)[C@H](c3ccc(OCC)c(OCC)c3)[C@H]2C1,9,-9,3,9,-1,-22,x,x
COc1ccc(OC)c(S(=O)(=O)Nc2ccc(F)cc2)c1,6,2,0,5,-6,-17,x,x
CC1CC(=O)c2c(cc3c(-c4c(O)cc(O)c5c(O)c6c(cc45)OC(C)CC6=O)c(O)cc(O)c3c2O)O1 (stereo not drawn),5,-35*,76*,44*,8,4,25,23
Cn1nc(-c2ccc(Cl)cc2)nc2c(=O)n(C)c(=O)nc1-2,78*,-41*,96*,90*,x,54*,94*,121*
Fc1ccc(NCc2cccnc2)cc1F,24,u,71*,64*,11,115*,70*,91*
CN=c1scc(C)n1/N=C/c1ccc(O)c(O)c1O,18,-32*,58*,22,12,-12,79*,121*
N#CCN(CC#N)C(=O)C1c2ccccc2Oc2ccccc21,+,1,+,+,12,x,6,11
COCCN(C(=O)COC(=O)c1cc2c(s1)CCC2)c1c(N)n(Cc2ccccc2)c(=O)[nH]c1=O,3,-11,91*,32*,-11,x,40*,88*
CCOc1ccc(C(=O)Nc2ccccc2N2CCOCC2)cc1,7,1,2,7,0,-16,x,x
Cc1ccc(NC(=S)NNc2ccc([N+](=O)[O-])cc2S(=O)(=O)Nc2ccccc2C(=O)O)cc1C,-1,-10,40*,19,0,9,22,39
C=CCn1c(=O)c(C(=O)Nc2ncccc2C)c(O)c2ccccc21,x,x,x,x,-15,x,x,x
COC(=O)c1ccccc1NC(=O)C/C(C)=N/NC(=O)Cc1ccc(Cl)cc1,-4,-3,53*,4,-4,x,-1,25
CCC(=O)OCCNc1cc(Sc2nc3ccccc3[nH]2)c2nonc2c1[N+](=O)[O-],0,x,9,10,7,-16,x,x
CCOc1ccc2nc(NC(=O)c3ccccn3)sc2c1,-5,-3,56*,-5,-5,-6,-2,-4
CCC(=O)Nc1ccc2nc3c(=O)[nH]c(=S)[nH]c3nc2c1,16,-46*,98*,61*,10,x,107*,161*
COCCNC(=O)C1(C)CCCN(Cc2ccc(-n3ccnc3)cc2)C1 (stereo not drawn),x,x,x,x,-5,x,x,x
CCc1ccc(OCC(=O)NNC(=S)NC(=O)C2CCCCC2)c(Br)c1,-3,2,5,4,-1,x,x,x
c1ccc(-c2nnc(-c3ccco3)o2)cc1,3,0,1,5,-2,-9,x,x
C(=C\c1ccccc1)/CN1CCN(C(c2cc3ccccc3o2)c2nnnn2C2CCCCC2)CC1 (stereo not drawn),x,x,x,x,-6,x,x,x
COc1cc([C@@H]2[C@H]3CN(C)CC=C3C(C#N)=C(N)C2(C#N)C#N)cc2c1OCO2,21,x,52*,54*,-12,9,21,24
Cc1cc(C)c(S(=O)(=O)N2CCN(CCN3C(=O)c4cccc5cccc(c45)C3=O)CC2)cc1[N+](=O)[O-],x,x,x,x,x,-14,x,x
CCCN(CC(=O)Nc1cc(Cl)ccc1Cl)C(=O)c1ccccc1SCC(=O)N1CCCC1,3,0,-8,-6,-2,x,x,x
